Screens as filed in PubChem.
Compounds with a hit are over-represented: about 1.9% of the library has one in this group of screens.
Vif inh: inhibitors of HIV Vif. HEK293T cells, Vif self-association by quenched fluorescence, imaging, 24 h. inhibition, % at 7.49 µM. hit rate 0.35% among 340,000. AID 602346; in the data active = inhibition above about 50%, passing the limit was not always enough; inconclusive = no clear call, values can overlap the other calls; inactive = below about 31%
ATG4B inh: ATG4B (human) cysteine protease inhibition; Q9Y4P1; ATG4B cleavage of LC3-PLA2, NBD-HPC fluorescence, 1 h; inhibition, % at 8.33 µM; hit rate 0.51% among 340,000; in the data active = inhibition above about 40%
N-glyco inh: blocks N-linked glycosylation in D54 reporter cells; D54 ERlucT glycosylation luciferase reporter, 24 h; percent of 100 nM tunicamycin response; reporter increase, % at 12.5 µM; hit rate 0.23% among 360,000; AID 588692;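 active = mean luciferase reporter signal, scaled so untreated is 0 and the glycosylation-blocking control 100, at or above a set limit in every replicate; inconclusive = mean reaches the limit but not every replicate does; inactive = mean below the limit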;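 note: luciferase carries N-glycosylation sites so blocking glycosylation raises the light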
DSG3 Ab inh: human desmoglein-3 autoantibody binding inhibition; binding (percent of control), % at 10 µM; DSG3-coupled beads, scFv-anti-DSG3-GFP binding, flow cytometry; stronger effect = lower value; AID 588358; hit rate 0.48% among 310,000; P32926;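 active = binding more than 3 SD below its plate's average and above zero; inconclusive = below that plate limit but binding exactly zero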;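 note: hits lower antibody fragment binding to DSG3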
Target sequence (P32926 whole entry, looked up, the tested form may be a part): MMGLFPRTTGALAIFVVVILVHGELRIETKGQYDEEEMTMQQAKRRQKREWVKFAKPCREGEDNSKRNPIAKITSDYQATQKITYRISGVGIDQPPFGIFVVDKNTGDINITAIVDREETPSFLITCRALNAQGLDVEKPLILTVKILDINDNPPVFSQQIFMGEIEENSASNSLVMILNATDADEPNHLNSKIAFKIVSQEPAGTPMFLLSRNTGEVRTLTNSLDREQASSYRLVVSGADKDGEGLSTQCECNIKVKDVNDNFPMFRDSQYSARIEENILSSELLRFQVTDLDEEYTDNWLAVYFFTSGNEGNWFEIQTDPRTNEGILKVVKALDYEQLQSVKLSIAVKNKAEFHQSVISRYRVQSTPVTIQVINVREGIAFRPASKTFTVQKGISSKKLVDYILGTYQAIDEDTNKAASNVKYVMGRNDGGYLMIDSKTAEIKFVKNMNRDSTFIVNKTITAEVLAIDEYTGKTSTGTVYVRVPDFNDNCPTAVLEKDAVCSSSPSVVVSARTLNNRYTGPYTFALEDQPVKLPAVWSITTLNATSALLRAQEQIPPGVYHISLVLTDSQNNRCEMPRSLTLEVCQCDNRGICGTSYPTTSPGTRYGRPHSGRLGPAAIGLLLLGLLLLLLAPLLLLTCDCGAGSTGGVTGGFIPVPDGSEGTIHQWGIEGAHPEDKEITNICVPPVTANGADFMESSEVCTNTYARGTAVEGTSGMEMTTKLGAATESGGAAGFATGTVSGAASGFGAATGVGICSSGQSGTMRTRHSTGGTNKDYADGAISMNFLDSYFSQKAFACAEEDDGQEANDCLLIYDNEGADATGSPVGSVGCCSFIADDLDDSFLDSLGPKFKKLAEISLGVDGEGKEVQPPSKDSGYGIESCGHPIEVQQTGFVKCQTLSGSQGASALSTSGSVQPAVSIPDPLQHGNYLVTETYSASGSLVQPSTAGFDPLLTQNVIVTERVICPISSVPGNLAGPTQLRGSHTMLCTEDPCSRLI
NSD2 HMT inh: blocks human histone methyltransferase NSD2; O96028; NSD2 peptide methylation, AlphaScreen, 120 min; inhibition, % at 12.5 µM; hit rate 0.54% among 310,000; AID 743445; in the data active = inhibition above about 50%
CaV13 ICDI inh: Disruptors of the CACNA1D IQ motif to Ca2+-dependent inactivation inhibitor domain association, primary screening, Förster resonance energy transfer in intact living …. HEK cells, CFP/YFP FRET ICDI-IQ, plate reader, 10 min; percent FRET-ratio fall versus neutral wells. inhibition, % at 12.3 µM. hit rate 0.098% among 340,000. AID 743397;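 active = mean replicate inhibition of at least 30% and at least 1% of replicates passing that level; inconclusive = only one of the two criteria is met; inactive = neither criterion is met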
Hits are given with their value; . = inactive; ? = inconclusive; / = no result given; + = active, no number.

SMILES	Vif inh	ATG4B inh	N-glyco inh	DSG3 Ab inh	NSD2 HMT inh	CaV13 ICDI inh
Fc1ccc2nc(C3CCCCN3Cc3nc(CC4CC4)no3)[nH]c2c1 (stereo not drawn)	.	.	.	2.2	.	.
Cc1ccc(NC(=O)CSc2ccc(C(N)=O)cc2[N+](=O)[O-])cc1C	.	.	.	69	.	.
CC(C)C(NC(=O)c1ccccc1NC(=O)C(C)(C)C)C(=O)N1CCOCC1 (stereo not drawn)	69	.	.	/	.	.
O=C(COC(=O)c1ccc(Cl)c(S(=O)(=O)NCc2ccccc2)c1)NC1CC1	77	.	.	/	.	.
Cc1cc(S(=O)(=O)N2CCOCC2)ccc1OCC(=O)NCCN1CCOCC1	71	.	.	.	.	.
O=C1COc2ccc(C(=O)COC(=O)CCSc3ccccc3)cc2N1	.	.	.	73.2	.	.
O=C(c1ccccc1-c1ccccc1)N1CCN(c2ccccn2)CC1	.	.	50	.	.	.
CN(C)c1ccc(C(C[N+](=O)[O-])c2c(N)n(C)c(=O)n(C)c2=O)c(F)c1C#N (stereo not drawn)	.	.	28	.	.	.
O=C(CSc1nnc(CCCO)n1-c1ccccc1)Nc1nccs1	/	.	.	.	.	.
Cc1csc(NC(=O)C(NS(=O)(=O)c2ccc(Br)s2)c2ccccc2)n1 (stereo not drawn)	.	.	.	86	.	.
O=S(=O)(NCC1CCCO1)c1ccc(Cl)c(C(F)(F)F)c1 (stereo not drawn)	.	.	.	.	.	.
COc1cc(CCC(=O)OCn2nnc3ccccc3c2=O)cc(OC)c1OC	59	.	.	.	.	.
CCOc1ccc(-n2c(SCC(=O)Nc3nccs3)nnc2-c2ccoc2C)cc1	.	.	.	.	.	179
Cn1c(C(=O)N2CCN(c3ccc([N+](=O)[O-])cc3)CC2)cc2c(=O)[nH]c3ccccc3c21	.	.	.	71.6	.	.
Cc1ccc(C(=O)CCCn2nnc(-c3cccnc3)n2)cc1C	.	.	.	.	.	.
O=C(CCCNS(=O)(=O)c1cccc2nsnc12)NCCc1ccccc1	.	.	.	.	/	.
COCC(=O)NCc1ccc2c(c1)cc(C)n2C	.	.	.	.	.	.
O=C(NC1CCCCC1)c1cccc2c1C(=O)c1ccc(N3CCCC3)cc1S2(=O)=O	.	.	.	.	/	.
Cc1csc(SCCn2c(N3CCN(c4ccccc4)CC3)nc3c2c(=O)[nH]c(=O)n3C)n1	56.9	.	.	.	.	/
COC(=O)c1c(NC(=O)c2ccccc2C(=O)O)sc2c1CCCC2	.	/	.	.	.	.
CC(C)CN(CC(C)C)c1nn[nH]n1	.	.	.	86	.	.
Cc1ccc(/C=C2/NC(=O)[C@H](C)NC2=O)cc1	.	.	.	.	.	.
CCCn1c(=O)c(C(=O)Nc2ncccc2O)c(O)c2ccccc21	58	.	.	.	.	.
COc1ccc(-c2[nH]c(-c3ccc(Cl)cc3)nc2SCC(=O)Nc2nccs2)cc1	/	.	.	73	/	.
O=C1COc2ccc(C(=O)COC(=O)CNC(=O)c3ccccc3)cc2N1	.	.	.	.	.	.
SMILES	Vif inh	ATG4B inh	N-glyco inh	DSG3 Ab inh	NSD2 HMT inh	CaV13 ICDI inh
Cn1cc(CC(=O)NCc2ccc(F)cc2)c2ccccc21	.	.	.	.	.	.
COc1ccc(N[C@@H]2CCN3C(=O)c4ccccc4[C@@H]3C[C@H]2O)cc1	?	.	.	.	/	.
O=C(NCc1ccccc1)[C@H]1CCCN1C(=O)[C@H]1CCCN1C(=O)c1ccc(F)c(F)c1	/	/	/	/	/	.
Cc1ccc(C)c(OCC(=O)Nc2ccc(S(=O)(=O)Nc3ccccn3)cc2)c1	.	.	.	.	.	/
Cc1cc(C(=O)N2CCN(c3ccc([N+](=O)[O-])cc3)CC2)co1	86.2	.	.	.	.	.
O=C(NC(=S)Nc1nc(-c2cccc([N+](=O)[O-])c2)cs1)c1cc(Cl)ccc1Cl	.	.	.	.	.	.
COc1ccc(C2=CC3=C(Br)C(=O)C(C)(OC(=O)c4ccco4)C(=O)C3=CO2)cc1 (stereo not drawn)	.	82	.	.	/	/
O=C(Nc1cc(Cl)ccc1Cl)c1ccc(-c2ccccc2)cc1	.	.	.	.	.	.
CCOC(=O)c1c(N)c2cc([N+](=O)[O-])ccc2n1C	.	.	.	/	.	.
COc1ccc(NC(=O)CN(C)C(=O)c2cc3c(s2)CCC3)cc1	.	.	.	93	.	/
CCOC(=O)N(C)C[C@@H]1OCc2cnnn2CCCC(=O)N([C@@H](C)CO)C[C@@H]1C	.	/	.	/	/	.
CC1(c2nnc(-c3ccc(Cl)cc3)o2)CC(c2ccncc2)=NO1 (stereo not drawn)	.	.	.	.	/	.
COc1cc(CNc2ccc(CNc3ncn[nH]3)cc2)cc(Cl)c1OCc1ccccc1	.	.	.	82.5	.	.
COc1ccc(OC)c(C(=O)CSc2nc3ncccc3[nH]2)c1	.	.	.	.	.	.
COc1cccc(NC(=O)CN(C)C(=O)c2ccc(NC(=O)CC3SC(N4CCCC4)=NC3=O)cc2)c1 (stereo not drawn)	.	.	.	.	.	.
COc1ccccc1NS(=O)(=O)c1cccc(NC(=O)NCCCl)c1	.	.	.	.	.	.
S=C(NC1CC1)N1CCc2ccccc2C1	94	.	.	.	.	.
Cc1ccc(-c2nc3ncccc3o2)cc1NC(=O)C(C)C	.	.	.	.	.	.
Cc1ccccc1C(=O)Nc1ccc(C(=O)N/N=C/c2ccncc2)cc1	.	.	.	.	.	.
CCC(=O)c1cn(CC(=O)Nc2cccc(C)c2C)c2ccccc12	.	.	.	.	.	.
Cn1ccc(C(=O)N/N=C/c2c[nH]c3ccccc23)n1	.	.	.	.	.	.
NC(=O)NC(CCC(=O)O)C(=O)O (stereo not drawn)	65	.	.	.	/	/
CCOc1ccc(C(=O)N(Cc2ccccc2)c2cccc(C)c2)cc1OC	.	.	.	.	.	.
Cc1ccccc1S(=O)(=O)NC(=O)C1(C)CCN1C(=O)CCc1cccs1 (stereo not drawn)	68	/	.	/	.	.
CN(C)c1ccc(C=c2c3ccccc3n3c2c2ccccc2[n+]3C)cc1	.	.	.	/	/	.
COc1ccc(OCCCC(=O)OCC(=O)c2ccc3c(c2)NC(=O)CO3)cc1	.	.	.	.	.	.
